In the library only some 7.3% were active in any assay of this set; here they are far more common.
NPC1 promoter act = NPC1 promoter activation | 320,000 tested, 2.4% active | AID 485313 | Huh7 NPC1 promoter luciferase reporter, 24 h | Potency, µM (doses to about 9.22 µM), for inactives: top-dose activation, actives largely listed as activators; further: % of control where 0% means no effect; nearly all actives have a fitted effect of over 60% in size
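In 1536-well qHTS, Huh7 cells harboring an NPC1 promoter–luciferase construct received compound for 24 h; activation was quantified by luminescence following luciferase reagent addition.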
FLuc counter = counter-screen for miR-21 project: firefly luciferase inhibitors or activators | AID 588342 | 360,000 tested, 6.9% active | Potency, µM (titrated, usually from 57.5 µM), for the others: at the top dose activity change, negative = inhibition, most hits filed as inhibitors | purified FLuc, Km substrates, luminescence inhibition;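 further: plate controls were vehicle for no effect and reference inhibitor for full effect; nearly all actives have a fitted effect of over 55% in size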
Target sequence (P08659 whole entry, looked up): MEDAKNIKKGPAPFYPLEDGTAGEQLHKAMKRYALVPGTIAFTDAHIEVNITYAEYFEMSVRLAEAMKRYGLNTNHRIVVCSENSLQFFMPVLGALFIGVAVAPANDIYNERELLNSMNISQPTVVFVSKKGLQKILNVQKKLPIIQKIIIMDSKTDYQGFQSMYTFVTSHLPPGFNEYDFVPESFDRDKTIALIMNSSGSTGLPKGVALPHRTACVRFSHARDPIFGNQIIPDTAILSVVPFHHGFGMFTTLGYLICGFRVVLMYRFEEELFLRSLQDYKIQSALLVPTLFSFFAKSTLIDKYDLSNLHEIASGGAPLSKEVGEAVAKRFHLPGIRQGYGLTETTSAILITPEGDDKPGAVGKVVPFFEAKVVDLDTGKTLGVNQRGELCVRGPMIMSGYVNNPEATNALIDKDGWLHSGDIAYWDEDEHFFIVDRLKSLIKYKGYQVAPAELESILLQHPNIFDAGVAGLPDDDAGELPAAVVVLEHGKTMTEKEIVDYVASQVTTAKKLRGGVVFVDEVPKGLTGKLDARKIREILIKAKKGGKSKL
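Purified P. pyralis luciferase, 10 nM final, with Km-level 10 uM D-luciferin and 10 uM ATP in 50 mM Tris acetate pH 7.5, 10 mM Mg acetate, 0.01% Tween-20, 0.05% BSA; 6-point qHTS titration about 60 µM downward; luminescence read.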
Luc counter = blocks Kinase-Glo luciferase, a counter-screen artifact. Kinase-Glo luciferase, ATP luminescence, 8 min. Potency, µM (series often up to 38.3 µM), without a hit: at the top dose activity change, negative = inhibition, actives largely listed as inhibitors. 200,000 tested, 0.28% active. AID 1379; further: on the % scale 0 is the no-effect control and ±100 the full control effect; nearly all actives have a fitted effect of over 60% in size
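Compounds were added to a substrate mix at pH 7.2 (50 mM imidazole, 10 uM ATP, within the enzyme's linear range), followed by Kinase-Glo detection reagent; luminescence was measured after 8 minutes at ambient temperature.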
Rab9 promoter act = activators of Rab9 promoter | Potency, µM (top dose mostly 9.22 µM), for the others: at the highest dose activation, negative = inhibition, most hits filed as activators | AID 485297 | Huh7 Rab9 promoter-luciferase reporter, luminescence, 24 h | 320,000 tested, 2.8% active; further: % of control where 0% means no effect; nearly all actives have a fitted effect of over 60% in size
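Rab9 promoter-driven luciferase in stably transfected Huh7 cells; 1500 cells/well rested 2 h, exposed to compound in DMSO for 24 h at 37 °C, 5% CO2. Luminescence read 10 min after adding luciferase reagent at ambient temperature.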
SMN2 splice up = enhancers of SMN2 splice variant expression. HEK293 SMN2-luciferase splicing reporter, luminescence, 30-36 h. Potency, µM (highest dose often 46.1 µM), for inactives: at the highest dose activity change, positive = activation, actives largely listed as activators. 210,000 tested, 2.8% active; further: % of control where 0% means no effect; nearly all actives have a fitted effect of over 55% in size
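qHTS luciferase splicing reporter: luminescence rises when SMN2 exon 7 is included in transfected HEK293 cells. Compound exposure lasted 30-36 h at 37C, with 4.5 mM final sodium butyrate as control, followed by a ONE-Glo read.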
An asterisk follows results filed as active; ? = inconclusive; . = not tested or not shown; [ ] = another dose, or the depositor's remark. The call rests on the fitted dose curve; in most records, active means well fitted curve in the direction sought with a large enough effect; inconclusive means small, poorly fitted or top-dose-only effect, or another doubt; inactive means no such curve, though single readings can be large; an effect the other way counts as inactive or inconclusive. Potency means the concentration at half of the fitted maximal effect.

SMILES | NPC1 promoter act | FLuc counter | Luc counter | Rab9 promoter act | SMN2 splice up
COc1ccc(-n2c(SCC(=O)NCc3ccc(Cl)cc3)nc3ccsc3c2=O)cc1 | . | -12.6% | . | . | .
O=C(NCc1ccccc1Cl)c1ccc(Cn2c(=O)c3cccn3c3cccnc32)cc1 | . | -6.8% | . | . | .
COC(=O)c1cccc(NC(=O)c2onc3c2CCCC3)c1 | 0.398µM* | 0.849µM* | ? | 0.316µM* | 0.794µM*
Cc1cc(/C=N/Nc2nc(N)ncc2[N+](=O)[O-])c(C)n1-c1ccccc1F | ? | 0.0478µM* | . | -16.6% | .
CCOc1ccc(CNC(=O)c2ccc3nc(CC)c(CC)nc3c2)cc1 | . | 3.5% | . | . | .
Cc1ccc(NC(=O)Nc2ccc3c(c2)OCO3)c(OC(F)F)c1 | 2µM* | 4.78µM* | . | 3.55µM* | .
CCOc1ccc(-c2nnc(N)s2)cc1 | ? | 13.5µM* | -5.5% | ? | 11.2µM*
Cc1ccc2c(c1)c1c(c(=O)n(-c3ccccc3)c(=O)n1CC(=O)NCCC1=CCCCC1)n2C | . | 0.8% | . | . | .
Cc1c(C(=O)Nc2nc3ccccc3[nH]2)oc2ccc(Br)cc12 | 27.7% | 7.57µM* | . | ? | .
CN1CCN(C(=O)c2cc3ccccc3[nH]2)CC1 | -0.2% | -10.2% | . | -0.9% | .
O=C(O)c1ccccc1OC(=O)C12CC3CC(CC(C3)C1)C2 | -1.0% | ? | 1.5% | 0.9% | 4.3%
Nc1ccc2oc(-c3ccccc3Br)nc2c1 | . | 3.38µM* | . | . | 12.6µM*
O=C(CCC(=O)Nc1ccc(F)cc1)N/N=C/c1ccc(F)cc1 | -1.7% | -0.8% | . | 0.2% | .
CCn1c(=O)cc(SCC(=O)N2CCOCC2)c2ccccc21 | -1.4% | 0.8% | 2.2% | -9.0% | 14.1µM*
CC(=O)N1CCN(c2ccc(NC(=O)c3cccc(Cl)c3)cc2)CC1 | 2.24µM* | ? | . | ? | .
O=C(O)c1ccc2c(c1)OCCOCCOCCOCCOCCO2 | -5.8% | 0.3% | . | 0.5% | .
Nc1ncnc2c1ncn2[C@@H]1O[C@H](C(=O)NC2CC2)[C@@H](O)[C@H]1O | . | . | . | . | 6.4%
O=C(Nc1ccccc1)OCc1cc(-c2ccccc2Cl)on1 | 25.2% | 13.5µM* | 4.1% | 3.3% | ?
Cc1ccc(Cl)cc1N1CCN(C(=O)Cn2ncc3c([nH]c4ccccc43)c2=O)CC1 | . | -0.8% | . | . | .
CCOC(=O)CNc1c(-c2ccc(O)cc2)nc2ccccn12 | 2.7% | ? | -6.9% | 24.5% | -1.2%
O=C(Cn1cnc2ccccc2c1=O)c1ccc2ccccc2c1 | . | ? | -3.3% | . | ?
CCOC(=O)c1cn2nc(Oc3ccc(OC)cc3)ccc2n1 | 8.9% | -3.3% | . | 17.9% | .
CCc1ccc(NC(=O)C2=C(C)C(=O)OC23CCCCC3)cc1 | . | -0.3% | . | . | -6.2%
Nc1ccc2nc(-c3cccnc3)[nH]c2c1 | -2.2% | ? | -19.6% | -1.0% | 3.2%
O=C(Nc1ccccc1N1CCCC1)c1cccc(-c2cc3ccccc3oc2=O)c1 | 17.1% | ? | -2.3% | 17.7% | 0.5%
SMILES | NPC1 promoter act | FLuc counter | Luc counter | Rab9 promoter act | SMN2 splice up
CCOc1cc(/C=N/NC(=O)CSc2cccc3cccnc23)ccc1O | -2.2% | -11.9% | 0.5% | -4.4% | 17.9%
O=C(Nc1cnc2ccccc2c1)c1cccnc1 | 3.16µM* | 10.7µM* | 16.2% | 2.24µM* | 12.6µM*
Cc1ccc(N2CCN(C(=S)c3ccc(-c4cccc([N+](=O)[O-])c4)o3)CC2)cc1 | 2.9% | -12.1% | 2.6% | -0.3% | -11.3%
CCOc1ccccc1C(=O)Nc1ccc(NC(=O)c2ccccc2)cc1 | -0.7% | 0.7% | . | 10.5% | .
C/C(=N\NC(=O)c1ccccc1)c1ccccc1F | 1.41µM* | 12µM* | -21.8% | 0.562µM* | 5.62µM*
O=C(NC(=S)Nc1ccc2nc[nH]c2c1)c1ccccc1 | 2.82µM* | ? | . | 3.98µM* | .
COc1cccc2sc(N)nc12 | -3.4% | 1.5% | . | -6.8% | 11.1%
O=C1/C(=C/c2ccncc2)CCc2ccccc21 | -0.4% | 8.49µM* | . | -4.1% | .
CCOC(=O)Cc1c(C)nc2cc(-c3ccc(C(C)(C)C)cc3)nn2c1C | . | ? | . | . | -8.1%
O=S(=O)(c1ccc(F)cc1)N1CCC2(CC1)OCCO2 | 1.8% | 7.4% | -0.6% | 1.3% | 15.3%
O=C(CSc1nc2c([nH]c3ccccc32)c(=O)n1-c1ccc(Cl)cc1)N1CCOCC1 | . | 0.6% | . | . | .
CCn1c2ccccc2c2cc(/C=N/NC(=O)c3ccccc3C)ccc21 | -21.6% | ? | -1.1% | -15.7% | -71.9%
O=C(CSc1ccc(Cl)cc1)N1N=CCC1c1ccccc1 (stereo unspecified) | -2.7% | -13.5% | . | 3.0% | .
CCOC(=O)c1ccc(NC(=O)c2cccc3c(=O)c4c([nH]c23)CCCC4)cc1 | . | 1.8% | . | . | .
COc1ccc(-c2nc3ccccn3c2CN2CCN(c3ccccc3F)CC2)cc1 | 0.8% | 16.9µM* | 1.0% | 2.3% | 5.2%
O=C(NC1=NCCS1)Nc1ccccc1 | 1.41µM* | 9.53µM* | -28.8% | 1.41µM* | 10µM*
Cc1ccc(-n2[nH]c3c4c(ccc3c2=O)C(=O)c2ccccc2C4=O)cc1 | -1.4% | 1.1% | -1.0% | -8.3% | -1.1%
Cc1ccc(C(=O)Oc2ccc(N3C(=O)CCC3=O)c(C)c2)cc1 | -4.0% | 2.69µM* | -1.0% | -13.8% | 7.1%
O=C(NC1=NCCS1)c1cc2ccccc2o1 | 0.316µM* | 1.2µM* | ? | 0.355µM* | 3.98µM*
COc1ccc(NC(=O)c2cc3ccc(O)cc3o/c2=N\O)cc1 | ? | 0.269µM* | . | 28.2% | .
COc1cc(/C=N/N=C2/NC(=O)C(c3ccccc3)S2)ccc1O (stereo unspecified) | -2.1% | ? | 0.2% | -2.6% | 7.9%
Cc1ccc(C(=O)CC(=O)c2cc(Cl)ccc2O)cc1 | 18.7% | 16.9µM* | 18.3% | 19.3% | 26.0%
O=C1C(c2ccnc3ccccc23)=C(O)c2ccccc21 | 2.51µM* | 0.107µM* | ? | ? | 0.398µM*
C/C(=N\NC(=O)OC(C)(C)C)c1ccccc1Br | ? | 21.3µM* | -28.3% | ? | 12.0%
CCOC(=O)c1c(C)[nH]c(C(=O)COC(=O)C2CC2)c1C | -0.4% | 9.53µM* | . | -2.2% | .
COc1cccc(-n2c(N)c(-c3nc4ccccc4[nH]3)sc2=S)c1 | 9.9% | ? | 9.3% | 0.2% | -16.6%
CC(C)(C)NC(=O)NCCc1ccccc1 | 1.41µM* | 21.3µM* | . | 3.98µM* | .
O=C(Nc1cccc(O)c1)c1cc(-c2ccc3c(c2)OCO3)on1 | ? | 0.151µM* | . | ? | .
COc1ccc(CC(=O)c2ccc(O)cc2O)cc1 | ? | ? | -4.3% | ? | -83.1%
CCC(CC)C(=O)Nc1nnc(SCC(=O)NC2CCCCC2)s1 | -1.4% | 2.6% | . | -5.9% | .
